The supplement of paper PMC13380429

System: Vero E6 infected with SARS-CoV-2
Assay: inhibition of SARS-CoV-2 cytopathic effect; higher = more antiviral protection, active = above 15
Conditions: 48 h

Measured: inhibition of SARS-CoV-2 cytopathic effect

C[C@@H](O)[C@H]1C(=O)N2C(C(=O)[O-])=C(SC3Cn4cnc[n+]4C3)[C@H](C)[C@H]12 (stereo not given in full) [biapenem]
inactive: 1 nM -2.15% | 8.33 nM -0.04% | 100 nM 0.1% | 833.33 nM 0.63% | 10000 nM -0.14%

COc1cc(Br)c(S(=O)(=O)Nc2ccc(Cl)c(O[C@@H]3CCN(C)C3)c2)cc1OC
inactive: 1 nM 1.45% | 8.33 nM 1.7% | 100 nM -0.06% | 833.33 nM -0.33% | 10000 nM -0.58%

O=S(=O)(F)Cc1ccccc1 [phenylmethylsulfonyl-fluoride]
inactive: 1 nM -2.45% | 8.33 nM -1.22% | 100 nM 2.93% | 833.33 nM 0.75% | 10000 nM 1.71%

O=[N+]([O-])c1ccc2nc(COCc3nc4ccc([N+](=O)[O-])cc4[nH]3)[nH]c2c1
inactive: 1 nM -1.36% | 8.33 nM -1.65% | 100 nM -4.45% | 833.33 nM 0.4% | 10000 nM -0.17%

Cc1cc(O)c(-c2ccc([C@@H](C)CN)cc2)c2c1[nH]c(=O)c1sccc12
inactive: 1 nM -2.25% | 8.33 nM -1.13% | 100 nM -0.22% | 833.33 nM 3.77% | 10000 nM -23.9%

Cc1cc(C)c(S(=O)(=O)Nc2ccccc2C(F)(F)F)c(C)c1
inactive: 1 nM 2.1% | 8.33 nM 6.17% | 100 nM 4.56% | 833.33 nM 2.55% | 10000 nM 4.64%

CO[C@H]1C[C@H](O[C@H]2[C@H](C)O[C@@H](O[C@@H]3/C(C)=C/C[C@@H]4C[C@@H](C[C@]5(C=C[C@H](C)[C@@H](C6CCCCC6)O5)O4)OC(=O)[C@@H]4C=C(C)[C@@H](O)[C@H]5OC/C(=C\C=C\[C@@H]3C)[C@]54O)C[C@@H]2OC)O[C@@H](C)[C@@H]1O [doramectin]
inactive: 1 nM 0.81% | 8.33 nM 1.22% | 100 nM 1.24% | 833.33 nM 0.55% | 10000 nM 2.69%
